# Only some compounds are listed: those with a hit (about 1.6% of all), similar ones and a draw of the others.
# KCNQ2 enhance = potentiators of rat KCNQ2 potassium channel | 310,000 compounds, 0.54% hits | AID 2239 | CHO-K1 KCNQ2, FluxOR thallium flux fluorescence; stronger effect = higher value | B-score at 10 µM;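 active = fluorescence ratio B-score at least 3 SD of library B-scores, with initial fluorescence B-score within 3 of them, cut at about 5.3 in these data; same plate scores as AID 2156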;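 also: B-score of peak minus minimum over baseline fluorescence ratio after K+ and Tl+ stimulus; positive B-score means potentiation of KCNQ2 with more thallium influx and brighter signal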
# KCNQ2 block = inhibitors of rat KCNQ2 potassium channel; O88943; CHO-K1 KCNQ2, FluxOR thallium flux, 20 min; stronger effect = lower value; B-score at 10 µM; 310,000 compounds, 1.1% hits;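 active = fluorescence ratio B-score at most minus 3 library SDs, with starting brightness B-score within 2 library SDs, cut at about -5.5 in these data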
# Kir21 confirm = confirmation of mouse Kir2.1 potassium channel inhibitors; shares compounds with KCNQ2 enhance; Kir2.1-expressing cells, FluxOR thallium flux fluorescence; stronger effect = lower value; Tl flux remaining, % of negative control (stronger effect = lower value), % at 10 µM; 2,300 compounds, 41% hits; AID 2032;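 active = Primary-screen hit whose thallium flux fell at least 3 control SD below untreated wells in both duplicates, with normal baseline fluorescence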;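 also: 0% = blank wells without stimulus and 100% = stimulated no-compound controls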
# HEK293 ctr = counter-screen for Kir2.1 inhibitors: effect in parental HEK293 cells | 2,300 compounds, 19% hits | FluxOR signal as % of negative control (100 = no effect), % at 10 µM | FluxOR thallium flux fluorescence; 0% = unstimulated blank wells | shares compounds with KCNQ2 enhance | AID 2105;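 active = dye signal at least 3 control SD above or below untreated wells in both duplicates, raw fluorescence within 3, either direction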;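 also: percent is based on the flux ratio of peak minus minimum fluorescence over baseline F0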
# CHO-K1 Tl ctr = alters thallium flux in parental CHO-K1 cells, KCNQ2 counter-screen; shares compounds with KCNQ2 enhance; FluxOR thallium flux fluorescence; zero = vehicle mean+3SD, 100% = vehicle-minus-blank window; activity increase over 3SD of controls, % at 10 µM; 1,200 compounds, 43% hits;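 active = signal rise of at least 3 SD above the untreated control mean, in both duplicate wells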;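 also: counter screen of KCNQ2 potentiator hits so any rise reflects channel-independent effects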
# KCNQ1 sel pot = tests whether KCNQ2 potentiators also act on human KCNQ1. shares compounds with KCNQ2 enhance. CHO KCNQ1 stable, FluxOR thallium flux fluorescence; beyond 3SD, as % of vehicle-control signal. activation over 3SD threshold, % at 10 µM. 1,200 compounds, 28% hits;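 active = fluorescence ratio rise of at least 3 SD of vehicle wells above their mean, in both replicate wells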;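 also: 0% = vehicle mean plus 3 SD and 100% = vehicle minus unstimulated blank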
# Target sequence (P51787 whole entry, looked up): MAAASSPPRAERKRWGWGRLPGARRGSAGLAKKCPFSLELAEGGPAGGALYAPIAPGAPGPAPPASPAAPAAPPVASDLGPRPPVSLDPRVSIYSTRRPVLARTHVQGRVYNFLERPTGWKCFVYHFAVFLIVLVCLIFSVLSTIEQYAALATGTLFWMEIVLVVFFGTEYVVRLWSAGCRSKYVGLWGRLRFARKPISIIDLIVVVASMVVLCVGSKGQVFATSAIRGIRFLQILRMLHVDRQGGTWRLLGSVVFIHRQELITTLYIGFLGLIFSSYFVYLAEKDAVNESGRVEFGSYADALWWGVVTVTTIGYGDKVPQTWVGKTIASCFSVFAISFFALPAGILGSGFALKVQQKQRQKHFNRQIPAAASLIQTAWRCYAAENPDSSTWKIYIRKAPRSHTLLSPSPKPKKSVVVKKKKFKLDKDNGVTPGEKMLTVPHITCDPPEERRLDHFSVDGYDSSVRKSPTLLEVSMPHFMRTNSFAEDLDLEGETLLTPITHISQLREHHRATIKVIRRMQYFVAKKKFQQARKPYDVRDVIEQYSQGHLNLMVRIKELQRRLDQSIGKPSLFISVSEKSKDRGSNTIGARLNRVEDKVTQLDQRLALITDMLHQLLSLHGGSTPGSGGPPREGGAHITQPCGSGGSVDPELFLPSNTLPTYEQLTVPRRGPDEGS
# KCNQ2 pot conf = confirmation of rat KCNQ2 potassium channel potentiators; shares compounds with KCNQ2 enhance; CHO-KCNQ2 cells, FluxOR thallium flux fluorescence; potentiation, less the hit threshold, % at 10 µM; 1,200 compounds, 68% hits; AID 2287;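 active = fluorescence ratio rising 3 SD or more over the vehicle control mean in both replicates, plus primary screen hit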;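 also: peak minus minimum thallium fluorescence divided by baseline after K/Tl stimulus; 0% = vehicle mean plus 3 SD and 100% = vehicle minus unstimulated blank difference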
# Kir2-1 sel = mouse Kir2.1 off-target activity of KCNQ2 potentiators; shares compounds with KCNQ2 enhance; HEK293 Kir2.1, FluxOR thallium flux fluorescence; activity over 3SD threshold, % at 10 µM; 1,200 compounds, 2% hits; AID 2345;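 active = fluorescence ratio rise of at least 3 SD above the vehicle-control mean, seen in both replicates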;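 also: 0% = vehicle mean plus 3 SD and 100% = vehicle minus no-stimulus blank window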
# KCNQ2 W236L pot = KCNQ2 potentiators acting on retigabine-insensitive rat KCNQ2 W236L mutant; shares compounds with KCNQ2 enhance; CHO KCNQ2-W236L, automated patch clamp current; current increase over 3SD of negative controls (%), stronger effect = higher value, % at 25 µM; 940 compounds, 10% hits;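 active = current increase at least 3 SD of the untreated controls above them in both duplicate recordings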
# * = called active by the depositor; i = inactive; · = not tested or not shown.
SMILES,KCNQ2 enhance,KCNQ2 block,Kir21 confirm,HEK293 ctr,others
COC1=C(Nc2ccccc2OC)C(=O)c2ccccc2C1=O,·,i,·,·,
Cc1sc2nc[nH]c(=S)c2c1-c1ccccc1,11.7*,i,i,i,CHO-K1 Tl ctr=-12.0;KCNQ1 sel pot=13.3*;KCNQ2 pot conf=39.7*;Kir2-1 sel=-23.7;KCNQ2 W236L pot=i
Cc1c(C)c2ccc(OCC(=O)NCCN3CCOCC3)cc2oc1=O,·,i,·,·,
OC1CCN(c2c3c(nc4cc(-c5cccc(F)c5)nn24)CCCC3)CC1,·,i,·,·,
CC1=C(C(N)=O)C(c2cccs2)n2nc(-c3cccc(Cl)c3)nc2N1 (stereo not given),5.77*,i,i,i,CHO-K1 Tl ctr=53.2*;KCNQ1 sel pot=-11.4;KCNQ2 pot conf=-4.2;Kir2-1 sel=-37.7;KCNQ2 W236L pot=0.9%*
CCC(Oc1ccccc1OC)C(=O)N1CC(=O)Nc2ccccc21 (stereo not given),·,i,·,·,
O=C1C(Oc2ccccc2)C(c2cccs2)N1Cc1ccc2c(c1)OCO2 (stereo not given),0.4,i,·,·,
N=c1c(S(=O)(=O)c2ccc(Br)cc2)cc2c(=O)n3ccccc3nc2n1C1CCCCC1,·,i,·,·,
Cc1onc(-c2c(F)cccc2Cl)c1C(=O)OCC(=O)NC(N)=O,0.29,i,·,·,
Cc1cccc(NC(=O)C2Cc3ccccc3CN2C(=O)OCc2ccccc2)c1C (stereo not given),·,i,·,·,
CCn1cc(CN2CCC(n3nccc3NC(=O)c3ccc(OC)cc3)CC2)cn1,·,i,·,·,
COc1ccc(CNC(C)CCc2ccccc2)cc1 (stereo not given),3.06,i,40.5%*,i,
Cc1cccc(C(=O)NNC2=C(C(=O)C(F)(F)F)CCC2)c1O,6.57*,i,i,i,CHO-K1 Tl ctr=-6.8;KCNQ1 sel pot=-16.4;KCNQ2 pot conf=32.9*;Kir2-1 sel=-43.6;KCNQ2 W236L pot=i
Cc1cc(C)c(C)c(OCC(O)CN2CCN(c3ccccn3)CC2)c1 (stereo not given),·,i,·,·,
Cn1cc([N+](=O)[O-])c(C(=O)Nc2cc(Oc3ccccc3)cc([N+](=O)[O-])c2)n1,1.61,i,·,·,
COCC1CCN(C(=O)c2cc(COc3ccccc3SC)on2)C1 (stereo not given),2.98,i,·,·,
O=C(Cc1ccc(Cl)c(Cl)c1)Nc1ccccc1N1CCCC1,7.2*,i,i,i,CHO-K1 Tl ctr=103.3*;KCNQ1 sel pot=-13.4;KCNQ2 pot conf=56.4*;Kir2-1 sel=-49.9;KCNQ2 W236L pot=i
CCCCCOc1ccc(CSC(=N)N)cc1[N+](=O)[O-],·,i,29.0%*,i,
O=C(CSc1n[nH]c(=O)n1-c1cccnc1)Nc1ccccc1Cl,0.39,i,·,·,
Cc1nnnn1/C(=C\c1ccccc1)C(=O)OCC(=O)Nc1ccc(Cl)cc1F,·,i,i,i,
COCCC(=O)N1CCC(Oc2ccc(C(=O)N3CCC(N(C)C)C3)cc2)CC1 (stereo not given),0.43,i,·,·,
O=[N+]([O-])c1cc(Cl)ccc1N1CCCCC1,0.75,i,·,·,
CCc1cccc2c(C(=O)C(F)(F)F)cn(CC(=O)N3CCOCC3)c12,·,i,·,·,
N#Cc1ccc(Oc2ncccn2)cc1,1.73,i,·,·,
CCn1ncc(Cl)c1C(=O)NC(=S)Nc1ccccc1Br,7.09*,i,i,231.5%*,CHO-K1 Tl ctr=12.1*;KCNQ1 sel pot=54.9*;KCNQ2 pot conf=53.2*;Kir2-1 sel=-14.2;KCNQ2 W236L pot=i
SMILES,KCNQ2 enhance,KCNQ2 block,Kir21 confirm,HEK293 ctr,others
CC(C)[C@H](NC(=O)c1ccccc1)C(=O)OCC(=O)NCCc1ccc(F)cc1,·,i,·,·,
COc1ccc([N+](=O)[O-])cc1NC(=O)CSCc1ccccc1C,1.47,i,·,·,
COCCn1c(CN2CCN(C(c3ccccc3)c3ccccc3)CC2)nc2c1c(=O)n(C)c(=O)n2C,5.9*,i,i,i,CHO-K1 Tl ctr=-2.8;KCNQ1 sel pot=-16.7;KCNQ2 pot conf=-16.6;Kir2-1 sel=-23.6
CCN(CC1COc2ccccc2O1)C(=S)NC1CC2CCC1C2 (stereo not given),11.8*,i,i,63.5%*,CHO-K1 Tl ctr=37.4*;KCNQ1 sel pot=-12.7;KCNQ2 pot conf=-5.5;Kir2-1 sel=-35.5;KCNQ2 W236L pot=i
CN(CC(=O)Nc1ccccc1Br)C(=O)CNC(=O)c1ccco1,0.99,i,·,·,
CCCCCC[N+](C)(C)CCSSCC[N+](C)(C)CCCCCC,0.45,i,·,·,
Fc1ccc(CN2CCCN(Cc3nc(-c4ccc5c(c4)OCO5)no3)CC2)cc1,·,i,44.5%*,i,

# Screening results deposited in PubChem by Johns Hopkins Ion Channel Center.
